rRNA inh HTS – inhibitors of bacterial rRNA selective over humanized ribosomes | 350,000 compounds, 1.6% hits | E. coli WT GFP vs humanized-ribosome RFP mutants, fluorescence, 24 h; stronger effect = lower value; DMSO median 0, no signal -100 | AID 720706 | GFP signal change (wild-type ribosome), % (no concentration beside the values);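 active = significant combined selectivity score with lowered wild-type GFP, culture density cut under 30%, mutant RFP and density less affected; inactive = any of these conditions unmet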
EWS-Fli block – EWS/Fli transcriptional activity inhibition | A673 NR0B1-luciferase reporter, viability-normalised | inhibition, % at 12.6 µM | 350,000 compounds, 0.67% hits | AID 651661;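 active = mean inhibition of at least 50% after viability correction, with every replicate also passing that limit; inconclusive = mean reaches 50% but only one of two replicates passes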;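 note: firefly luciferase signal divided by Alamar Blue viability fluorescence both relative to DMSO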
PAX8 reporter – inhibitors of PAX8 transcriptional activity in RMG-I cells; RMG-I TPO-luciferase reporter, SteadyGlo, 24 h; AID 652154; 360,000 compounds, 1.2% hits; inhibition, % at 12.6 µM;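 active = mean replicate inhibition at least 60% with every replicate also reaching 60%; inconclusive = only one of the two criteria is met; inactive = mean below 60% and not all replicates reaching 60%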;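 note: luciferase light reporting Pax8 driven TPO promoter activity; plate controls were median of neutral control wells for no effect and mitoxantrone controls for full effect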
SIRT5 block – sirtuin-5 (human) deacylase inhibition; 330,000 compounds, 1.1% hits; Purified SirT5, succinyl-peptide AMC, trypsin-coupled fluorescence; AID 652115; inhibition, % at 15 µM; in the data active = inhibition above about 15%; inconclusive = no clear call, values can overlap the other calls
Target sequence (Q9NXA8 whole entry, looked up): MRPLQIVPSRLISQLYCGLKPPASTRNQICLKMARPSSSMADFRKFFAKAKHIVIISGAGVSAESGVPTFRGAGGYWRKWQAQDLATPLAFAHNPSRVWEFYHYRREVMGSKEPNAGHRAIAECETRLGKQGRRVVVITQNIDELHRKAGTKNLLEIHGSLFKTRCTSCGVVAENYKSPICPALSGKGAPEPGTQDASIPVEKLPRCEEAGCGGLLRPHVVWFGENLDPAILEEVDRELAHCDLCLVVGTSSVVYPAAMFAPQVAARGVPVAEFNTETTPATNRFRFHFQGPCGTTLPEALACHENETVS
LGR2 inh – blocks bursicon-induced cAMP signaling via Drosophila LGR2. HEK293 LGR2, CRE-luciferase, bursicon-stimulated, 4 h. inhibition, % at 9.99 µM. 380,000 compounds, 0.35% hits;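 active = drop in luminescence signal, shown as inhibition above about 50% in the replicate tests, limit read from the data, passing the limit was not always enough; inconclusive = probably only some replicates passing the limit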;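 note: agonist challenge used bursicon conditioned medium at about half maximal strength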
PGC1a acetyl inh – lowers PGC1a acetylation signal in U2OS cells; AlphaScreen anti-acetyl-lysine; with virally co-expressed GCN5 acetyltransferase; inhibition, % at 15.6 µM; 350,000 compounds, 0.17% hits; AID 651687;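 active = every replicate shows inhibition of at least 40%; inconclusive = mean inhibition at least 40% but some replicate below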;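 note: 0% = neutral control wells and 100% = positive control wells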
An asterisk follows results filed as active; ? = inconclusive; . = not tested or not shown. Only some compounds are listed: those with a hit (about 3.4% of all), similar ones and a draw of the others.

SMILES	rRNA inh HTS	EWS-Fli block	PAX8 reporter	SIRT5 block	LGR2 inh	PGC1a acetyl inh
COc1ccc(NC(=S)NC(NC(=O)CF)C(Cl)(Cl)Cl)cc1[N+](=O)[O-] (stereo not given)	-22*	4	5	-4	15	.
CN(C)c1ccc(-[n+]2c(-c3ccccc3)cc(-c3ccccc3)cc2-c2ccccc2)cc1	-59	53*	88*	8	20	-46
NC1=C([N+](=O)[O-])C(c2ccc3c(c2)OCO3)c2c(c3ccccc3oc2=O)O1 (stereo not given)	-29*	10	-6	0	9	.
Cc1ccc(-c2cc(-c3ccc(C)cc3)[n+](-c3ccccc3)c(-c3ccc(C)cc3)c2)cc1	.	.	.	.	.	-16
O=c1c2ccccc2nc(/C=C/c2ccc(O)cc2)n1-c1ccccc1O	-27*	-5	4	0	4	1
CCCCCC(=O)N[C@@H](c1ccccc1)[C@@H](O)C(=O)O[C@H]1C[C@@]2(O)[C@@H](OC(=O)c3ccccc3)C3[C@](C)(C(=O)[C@H](O)C(=C1C)C2(C)C)[C@@H](OC1OCC(O)C(O)C1O)C[C@H]1OC[C@@]31OC(C)=O (stereo not given in full)	.	46	.	.	-2	1
O=C(Cc1cccnc1)N1CCCCN2[C@H](C1)[C@H](c1ccc(C#CC3CC3)cc1)[C@@H]2CO	.	-10	-11	0	.	1
O=C(Cc1ccccn1)N1CCCCN2[C@@H](CO)[C@@H](c3ccc(-c4ccccc4F)cc3)[C@@H]2C1	0	12	99*	-5	16	8
CCCCCCCCCCCCCCCC[N+](C)(C)C	.	57*	93*	4	38	-8
CS(=O)(=O)N1C[C@@H]2C(c3ccccc3)[C@H](C1)N2CC1CC1 (stereo not given in full)	0	.	.	.	.	.
O=C1NC(=S)NC(=O)C1=Cc1ccc(Br)s1	26	41	7	24*	9	-2
O=C(O)[C@@H]1[C@@H](CO)[C@@H]2Cn3c(ccc(-c4ccncc4)c3=O)[C@H]1N2C(=O)C1CCCCC1	5	-6	.	-69	-2	.
CCCNC(=O)[C@@H]1[C@@H](CO)[C@@H]2Cn3c(cccc3=O)[C@@H]2N1CC	0	2	.	3	-2	2
Cn1ncnc2c(=O)n(C)c(=O)nc1-2	.	.	.	.	.	100*
Oc1ccccc1CN(CCc1ccccc1)Cc1ccccc1	-26*	4	10	-3	9	-24
N#Cc1cccc(-c2ccc([C@H]3[C@@H](CO)N4CCCCN(C(=O)Cc5ccncc5)C[C@@H]34)cc2)c1	-1	.	14	1	-13	4
C/C=C/c1ccc(C2[C@@H]3CN(Cc4cocn4)C[C@H]2N3)cc1 (stereo not given in full)	4	-11	-4	-2	4	13
Ic1ccccc1CN[C@@H]1C2CCN(CC2)[C@@H]1C(c1ccccc1)c1ccccc1	.	20	14	-2	70*	-30
Cn1cccc1/C=C1\C(=O)NC(=O)N(Cc2ccccc2)C1=O	16	16	22	-1	13	-2
O=c1c2ccccc2nc(/C=C/c2ccccc2)n1-c1ccc(O)cc1	6	16	34	-2	-6	.
CN1[C@@H]2CN(S(C)(=O)=O)C[C@H]1C2c1ccc(Br)cc1 (stereo not given in full)	2	.	.	.	.	.
COC(=O)[C@@H]1[C@@H](CO)[C@@H]2Cn3c(ccc(-c4ccccc4F)c3=O)[C@H]1N2Cc1ccccc1	-2	-1	10	4	-8	.
CN(C)C(=O)Oc1ccc(OCc2nc3ccccc3[nH]2)cc1	-22	40	30	-5	53*	.
c1ccc(-c2cc(-c3ccccc3)[n+](-c3ccccc3)c(-c3ccccc3)c2)cc1	-54	69*	96*	7	103*	-2
C=CC1CN2CCC1C[C@@H]2CO (stereo not given in full)	.	12	-15	0	.	20
SMILES	rRNA inh HTS	EWS-Fli block	PAX8 reporter	SIRT5 block	LGR2 inh	PGC1a acetyl inh
O=C(O)[C@@H]1[C@@H](CO)[C@@H]2Cn3c(ccc(-c4ccncc4)c3=O)[C@H]1N2C(=O)C1CCC1	-1	-8	.	-45	27	.
Cc1cccc(S(=O)(=O)N2[C@@H]3c4ccc(-c5cccc(F)c5)c(=O)n4C[C@H]2[C@H](CO)[C@H]3C(=O)O)c1	-1	-9	-9	-29	7	.
CCCNC(=O)[C@@H]1[C@@H](CO)[C@@H]2Cn3c(cccc3=O)[C@@H]2N1C	5	-1	-10	0	-2	.
O=C(O)[C@H]1[C@H](CO)[C@H]2Cn3c(ccc(-c4ccncc4)c3=O)[C@@H]1N2C(=O)C1CC1	4	-1	-4	.	10	.
Cn1c(NN=O)nc2ccccc21	-23*	-30	37	-5	-5	4
COc1ccc(CN2C(=O)NC(=O)/C(=C/c3cc(OC)c(OC)c(OC)c3)C2=O)cc1	14	1	7	0	7	0
CS(=O)(=O)N1CC2NC(C1)C2c1ccc(Br)cc1 (stereo not given)	-3	.	.	.	.	.
CCCCN=C[C@]12CCC(O)CC1(O)CCC1[C@@H]2CC[C@]2(C)[C@H](C3C=CC(=O)O3)CCC12O (stereo not given in full)	0	73*	107*	-2	85*	.
C[C@H](CO)N1C[C@H](C)[C@H](CN(C)C(=O)Oc2cccc3ccccc23)OCc2cn(nn2)CCCC1=O	-1	0	11	.	-9	6
COc1ccc(C[C@H]2NC[C@H](O)[C@H]2OC(C)=O)cc1	.	66*	103*	-3	.	90*
COC(=O)[C@H]1[C@H](CO)[C@H]2Cn3c(ccc(-c4cccc(F)c4)c3=O)[C@@H]1N2Cc1cccnc1	-1	44	-33	-9	-2	.
CC(C)(C)c1cc(C=C(C#N)C#N)cc(C(C)(C)C)c1O	.	48	109*	4	45	.
O=C(Cc1ccccn1)N1CCCCN2[C@@H](CO)[C@H](c3ccc(-c4ccccc4F)cc3)[C@@H]2C1	-3	26	67*	-3	-8	9
CC(C)NC(=O)N1C[C@@H]2C(c3ccc(Br)cc3)[C@H](C1)N2C (stereo not given in full)	0	.	.	.	.	.
C=CCN1[C@@H]2CN(CC(F)(F)F)C[C@H]1C2c1ccc(Br)cc1 (stereo not given in full)	-5	.	.	.	.	.

Screens as filed in PubChem BioAssay.
